Experimental data taken from PubChem BioAssay (EPA / NIEHS).
Values joined by “and” are separate entries in the source; they are usually repeats but may differ in a detail not shown here. Equal entries are not always repeated. Records with an inconclusive call do not appear. A structure can be active in one record and inactive in another. Active and inactive are the calls of the source. Rule for the calls, unless noted: active = hit-call score of the fitted dose curve at least 0.9, where 1 is the maximum; inactive = score below 0.9.

What was measured:
[1] = ATG_RORE_CIS: Attagene CIS-FACTORIAL HepG2 Assay for human RAR-related Orphan Receptor Element (RORE) (AID 2282959); conditions: HepG2 Attagene cis-factorial RORE reporter, mRNA; actives raise or lower the signal
Method in brief: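 Transiently transfected HepG2 reporter cells were treated 24 h. Reporter transcripts were detected by RT-PCR and capillary electrophoresis, with bidirectional fitting against DMSO.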

[2] = ATG_Sox_CIS: Attagene CIS-FACTORIAL HepG2 Assay for human SRY-box transcription factor (SOX) (AID 2282960); conditions: HepG2 Attagene cis-factorial SOX reporter, mRNA; actives raise or lower the signal
Method in brief: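 Gain- or loss-of-signal endpoint, fitted bidirectionally with DMSO as negative control. Based on reporter mRNA from transfected HepG2 cells harvested 24 h post-treatment and quantified via RT-PCR and capillary electrophoresis.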

[3] = target: Transcription factor Sp1 (Homo sapiens) (UniProt P08047); test: ATG_Sp1_CIS: Attagene CIS-FACTORIAL HepG2 Assay for human Specificity Protein 1 (Sp1) (AID 2282961); conditions: HepG2 Sp1 cis-reporter transcription, actives raise or lower the signal
Method in brief: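 Endpoint reflects endogenous Sp1 transcriptional activity, not an exogenous fusion protein: HepG2 cells with transfected cis-regulated reporters, 24 h dosing, RT-PCR/capillary electrophoresis mRNA read-out, DMSO-normalised bidirectional fit.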

[4] = ATG_SREBP_CIS: Attagene CIS-FACTORIAL HepG2 Assay for human Sterol Regulatory Element Binding (SREBP) (AID 2282962); conditions: HepG2 Attagene cis-factorial SREBP reporter, mRNA; actives raise or lower the signal
Method in brief: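 Readout: fluorescent reporter-transcript peaks resolved by capillary electrophoresis after RT-PCR. Cells were human HepG2 carrying transfected cis-promoter reporter constructs, dosed for 24 h. Gain or loss of signal was fitted against DMSO controls.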

[5] = target: Signal transducer and activator of transcription 3 (Homo sapiens) (UniProt P40763); test: ATG_STAT3_CIS: Attagene CIS-FACTORIAL HepG2 Assay for human Signal Transducer and Activator of Transcription 3 (STAT3) (AID 2282963); conditions: HepG2, Attagene cis-factorial STAT3 reporter transcription; actives raise or lower the signal
Method in brief: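 Cis-factorial format: endogenous transcription factors in HepG2 drive transfected reporter units. After 24 h treatment, reporter RNA was reverse-transcribed, amplified, FAM-labelled and HpaI-digested before CE analysis; activity scored in both directions against DMSO.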

[6] = ATG_TA_CIS: Attagene CIS-FACTORIAL HepG2 Assay for human TA Basal Promoter (AID 2282964); conditions: HepG2 Attagene CIS-factorial TA basal promoter reporter; actives raise or lower the signal
Method in brief: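 Transfected HepG2, 24 h compound exposure; RNA → RT-PCR → FAM primer extension → HpaI cut → CE fluorescence. Gain/loss-of-signal fitted against DMSO negative control. Background-control readout.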

[7] = ATG_TCF_b_cat_CIS: Attagene CIS-FACTORIAL HepG2 Assay for human T-Cell-Factor with beta-catenin (TCF/b-cat) (AID 2282965); conditions: HepG2 TCF/beta-catenin cis-reporter transcription, actives raise or lower the signal
Method in brief: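 Endogenous transcription factor activity is captured through cis-promoter reporter constructs transiently introduced into human HepG2 liver cells. Induced reporter mRNA is measured after 24 h and fitted bidirectionally relative to DMSO.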

[8] = ATG_TAL_CIS: Attagene CIS-FACTORIAL HepG2 Assay for human TAL Basal Promoter (AID 2282966); conditions: HepG2 Attagene cis-factorial TAL promoter reporter; actives raise or lower the signal;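 note: background control endpoint measuring basal TAL promoter reporter mRNA not a specific factor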
Method in brief: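 HepG2, transient MRTU transfection, 24 h compound exposure; RNA → oligo(dT) RT → PCR → 6-FAM primer extension → HpaI digest → CE fluorescence. Bidirectional curve fit vs DMSO. Background-control readout.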

[9] = ATG_TGFb_CIS: Attagene CIS-FACTORIAL HepG2 Assay for human Transforming Growth Factor (TGF) (AID 2282967); conditions: HepG2 Attagene CIS TGFb reporter, mRNA transcription; actives raise or lower the signal
Method in brief: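 Readout: fluorescently labeled reporter cDNA fragments resolved by capillary electrophoresis after RT-PCR. Transfected HepG2 cells dosed for 24 h; endogenous TF activity at TGFB1-linked cis element; gain or loss fitted relative to DMSO.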

[10] = ATG_VDRE_CIS: Attagene CIS-FACTORIAL HepG2 Assay for human Vitamin D Receptor Element (VDRE) (AID 2282968); conditions: HepG2 VDRE cis-reporter transcription, actives raise or lower the signal
Method in brief: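 Measures endogenous factor activity through cis-element-driven reporter transcripts in transiently transfected HepG2. Cells are treated 24 h; reporter mRNA is quantified by RT-PCR and capillary electrophoresis; fitting is bidirectional.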

[11] = target: Estrogen receptor (Homo sapiens) (UniProt P03372); test: ATG_ERa_TRANS: Attagene TRANS-FACTORIAL HepG2 Assay for human Estrogen Receptor alpha (ERa) (AID 2282970; active = hit-call score of the fitted dose curve at least 0.9, where 1 is the maximum); conditions: HepG2 Attagene TRANS ERa GAL4 reporter, mRNA
Method in brief: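 Reporter mRNA induction after 24 hours, detected by fluorescent RT-PCR and capillary electrophoresis, gives the read-out. Cells are HepG2 transiently transfected with GAL4-UAS reporter transcription units responding to chimeric NR-Gal4. Activity is taken as gain of signal over DMSO baseline.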

[12] = target: Steroid hormone receptor ERR1 (Homo sapiens) (UniProt P11474); test: ATG_ERRa_TRANS: Attagene TRANS-FACTORIAL HepG2 Assay for human Estrogen-Related Receptor alpha (ERRa) (AID 2282971; active = hit-call score of the fitted dose curve at least 0.9, where 1 is the maximum); conditions: HepG2 Attagene TRANS reporter, ERRa transactivation
Method in brief: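 Transfected HepG2, 24 h dosing, ERRa-Gal4 chimera driving GAL4-UAS reporter. Readout: reporter mRNA via RT-PCR plus capillary electrophoresis (fluorescence). Positive direction vs DMSO control.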

[13] = target: X-box-binding protein 1 (Homo sapiens) (UniProt P17861); test: ATG_Xbp1_CIS: Attagene CIS-FACTORIAL HepG2 Assay for human X-box Binding Protein 1 (XBP1) (AID 2282972); conditions: HepG2 XBP1 cis-element reporter, Attagene multiplex; actives raise or lower the signal
Method in brief: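 Read-out: fluorescent reporter mRNA fragments resolved by capillary electrophoresis after RT-PCR. Human HepG2 liver cells carried transfected cis-promoter reporter units and were exposed to chemicals for 24 hours. Gain or loss of signal fitted relative to DMSO baseline.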

[14] = ATG_M_19_TRANS: Attagene TRANS-FACTORIAL HepG2 Assay for M19 Transcription Factor (Internal Marker) (AID 2282974; active = hit-call score of the fitted dose curve at least 0.9, where 1 is the maximum); conditions: HepG2 Attagene TRANS-FACTORIAL M19 internal marker reporter
Method in brief: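 Using RT-PCR and capillary electrophoresis, reporter mRNA from transiently transfected human HepG2 cells was quantified following 24 h exposure; activity was fitted in the positive direction against DMSO.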

[15] = ATG_GAL4_TRANS: Attagene TRANS-FACTORIAL HepG2 Assay for GAL4 (Internal Marker) (AID 2282976; active = hit-call score of the fitted dose curve at least 0.9, where 1 is the maximum); conditions: HepG2 Attagene TRANS GAL4 internal marker reporter
Method in brief: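 RT-PCR/capillary electrophoresis readout of reporter mRNA. HepG2, transient MRTU transfection (GAL4-UAS reporters), 24 h compound exposure. Background-control endpoint, positive direction vs DMSO baseline.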

[16] = target: Glucocorticoid receptor (Homo sapiens) (UniProt P04150); test: ATG_GR_TRANS: Attagene TRANS-FACTORIAL HepG2 Assay for human Glucocorticoid Receptor (GR) (AID 2282978; active = hit-call score of the fitted dose curve at least 0.9, where 1 is the maximum;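 note: activators score as hits since higher reporter transcript over DMSO is fitted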); conditions: HepG2 Attagene TRANS GR reporter, mRNA transcription
Method in brief: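 Exogenous NR-GAL4 fusion activity was assessed through induced GAL4-UAS reporter transcripts in transfected human HepG2 cells, quantified after 24 h by RT-PCR and fluorescent capillary electrophoresis with DMSO as baseline.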

[17] = target: Nuclear receptor subfamily 1 group I member 3 (Homo sapiens) (UniProt Q14994); test: ATG_CAR_TRANS: Attagene TRANS-FACTORIAL HepG2 Assay for human Constitutive Androstane Receptor (CAR) (AID 2282969; active = hit-call score of the fitted dose curve at least 0.9, where 1 is the maximum;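 note: activators raise reporter mRNA above DMSO so AC50 marks induction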); conditions: HepG2 Attagene TRANS-FACTORIAL CAR reporter
Method in brief: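 Signal is reporter mRNA induction relative to DMSO, measured 24 h after dosing by RT-PCR with fluorescent primer extension and capillary electrophoresis. Human HepG2 liver cells carried transiently transfected chimeric NR-Gal4/GAL4-UAS reporter constructs.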

[18] = target: Estrogen-related receptor gamma (Homo sapiens) (UniProt P62508); test: ATG_ERRg_TRANS: Attagene TRANS-FACTORIAL HepG2 Assay for human Estrogen-Related Receptor gamma (ERRg) (AID 2282977; active = hit-call score of the fitted dose curve at least 0.9, where 1 is the maximum;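 note: hits increase reporter signal over DMSO so potencies reflect activators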); conditions: HepG2 Attagene TRANS reporter, ERRg transactivation
Method in brief: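 Exogenous NR-Gal4 chimera activity was assessed in HepG2 cells bearing transfected GAL4-UAS reporters. After 24 h dosing, total RNA underwent RT-PCR, fluorescent primer extension and HpaI digestion before capillary electrophoresis, with gain of signal scored against DMSO.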

[19] = target: Androgen receptor (Homo sapiens) (UniProt P10275); test: ATG_AR_TRANS: Attagene TRANS-FACTORIAL HepG2 Assay for human Androgen Receptor (AR) (AID 2282973; active = hit-call score of the fitted dose curve at least 0.9, where 1 is the maximum); conditions: HepG2 Attagene TRANS-FACTORIAL AR reporter transcription
Method in brief: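 Readout is reporter transcript abundance, quantified by fluorescent RT-PCR products separated on capillary electrophoresis. Human HepG2 liver cells carried transiently transfected NR-Gal4 chimera plus GAL4-UAS reporter constructs and were dosed for 24 h; activity scored upward versus DMSO.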

[20] = ATG_PPRE_CIS: Attagene CIS-FACTORIAL HepG2 Assay for human Peroxisome Proliferator-activated Response Element (PPRE) (AID 2282958); conditions: HepG2 PPRE cis-element reporter, Attagene transcription factor profiling; actives raise or lower the signal
Method in brief: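 Measured endpoint: PPRE-controlled reporter mRNA, detected by RT-PCR and capillary electrophoresis fluorescence, from transiently transfected HepG2 cells 24 h after dosing. Curves fitted in both directions using DMSO baseline.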

Measured: AC50

Chain of Estrogen receptor (Homo sapiens) (P03372 whole entry, looked up, the tested form may be a part): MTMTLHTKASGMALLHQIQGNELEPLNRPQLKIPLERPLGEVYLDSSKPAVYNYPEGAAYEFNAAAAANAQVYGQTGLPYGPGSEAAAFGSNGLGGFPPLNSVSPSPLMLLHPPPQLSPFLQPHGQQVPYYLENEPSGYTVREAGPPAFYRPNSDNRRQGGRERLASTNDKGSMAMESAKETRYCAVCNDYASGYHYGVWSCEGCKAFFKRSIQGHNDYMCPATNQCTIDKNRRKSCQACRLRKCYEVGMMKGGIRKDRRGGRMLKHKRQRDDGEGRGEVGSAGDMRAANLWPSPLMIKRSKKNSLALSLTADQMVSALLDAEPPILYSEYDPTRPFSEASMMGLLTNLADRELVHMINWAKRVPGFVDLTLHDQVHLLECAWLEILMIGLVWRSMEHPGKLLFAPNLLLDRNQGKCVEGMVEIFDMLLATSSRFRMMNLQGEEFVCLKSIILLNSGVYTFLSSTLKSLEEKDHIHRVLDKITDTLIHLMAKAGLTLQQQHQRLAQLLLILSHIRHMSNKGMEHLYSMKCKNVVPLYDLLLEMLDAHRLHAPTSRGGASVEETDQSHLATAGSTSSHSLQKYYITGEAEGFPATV
Chain of Glucocorticoid receptor (Homo sapiens) (P04150 whole entry, looked up, the tested form may be a part): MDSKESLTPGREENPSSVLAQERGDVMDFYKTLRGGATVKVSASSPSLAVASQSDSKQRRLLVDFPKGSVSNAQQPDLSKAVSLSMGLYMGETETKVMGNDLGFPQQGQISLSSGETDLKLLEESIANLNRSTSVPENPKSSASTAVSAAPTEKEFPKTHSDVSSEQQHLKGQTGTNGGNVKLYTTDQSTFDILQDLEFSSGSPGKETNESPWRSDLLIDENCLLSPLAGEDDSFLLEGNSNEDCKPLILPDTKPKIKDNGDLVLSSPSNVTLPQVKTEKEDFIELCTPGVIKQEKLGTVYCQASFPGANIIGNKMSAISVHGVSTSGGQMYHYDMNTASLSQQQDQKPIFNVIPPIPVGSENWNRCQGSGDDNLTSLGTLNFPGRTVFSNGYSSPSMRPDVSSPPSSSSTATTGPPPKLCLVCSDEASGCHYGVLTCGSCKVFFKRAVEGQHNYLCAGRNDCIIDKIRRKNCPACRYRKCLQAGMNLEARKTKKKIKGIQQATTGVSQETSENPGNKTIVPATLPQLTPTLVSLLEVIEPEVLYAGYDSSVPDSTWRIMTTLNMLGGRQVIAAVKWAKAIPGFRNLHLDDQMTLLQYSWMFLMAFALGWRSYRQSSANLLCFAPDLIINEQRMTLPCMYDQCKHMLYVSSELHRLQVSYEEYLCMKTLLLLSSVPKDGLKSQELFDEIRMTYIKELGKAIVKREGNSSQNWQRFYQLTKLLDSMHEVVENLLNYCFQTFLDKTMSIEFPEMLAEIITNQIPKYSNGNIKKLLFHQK
Chain of Estrogen-related receptor gamma (Homo sapiens) (P62508 whole entry, looked up, the tested form may be a part): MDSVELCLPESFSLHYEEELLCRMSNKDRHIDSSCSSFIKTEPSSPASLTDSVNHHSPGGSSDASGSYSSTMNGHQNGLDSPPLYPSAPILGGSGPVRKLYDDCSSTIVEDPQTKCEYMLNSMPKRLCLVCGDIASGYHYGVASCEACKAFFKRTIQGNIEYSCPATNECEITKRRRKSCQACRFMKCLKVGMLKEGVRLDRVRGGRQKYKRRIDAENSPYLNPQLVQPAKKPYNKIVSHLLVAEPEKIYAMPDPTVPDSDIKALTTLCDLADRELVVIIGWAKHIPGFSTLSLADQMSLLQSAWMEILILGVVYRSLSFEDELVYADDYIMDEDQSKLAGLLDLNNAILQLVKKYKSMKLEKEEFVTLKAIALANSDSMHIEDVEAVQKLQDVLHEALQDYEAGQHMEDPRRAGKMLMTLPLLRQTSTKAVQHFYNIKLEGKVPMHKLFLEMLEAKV
Chain of Transcription factor Sp1 (Homo sapiens) (P08047 whole entry, looked up, the tested form may be a part): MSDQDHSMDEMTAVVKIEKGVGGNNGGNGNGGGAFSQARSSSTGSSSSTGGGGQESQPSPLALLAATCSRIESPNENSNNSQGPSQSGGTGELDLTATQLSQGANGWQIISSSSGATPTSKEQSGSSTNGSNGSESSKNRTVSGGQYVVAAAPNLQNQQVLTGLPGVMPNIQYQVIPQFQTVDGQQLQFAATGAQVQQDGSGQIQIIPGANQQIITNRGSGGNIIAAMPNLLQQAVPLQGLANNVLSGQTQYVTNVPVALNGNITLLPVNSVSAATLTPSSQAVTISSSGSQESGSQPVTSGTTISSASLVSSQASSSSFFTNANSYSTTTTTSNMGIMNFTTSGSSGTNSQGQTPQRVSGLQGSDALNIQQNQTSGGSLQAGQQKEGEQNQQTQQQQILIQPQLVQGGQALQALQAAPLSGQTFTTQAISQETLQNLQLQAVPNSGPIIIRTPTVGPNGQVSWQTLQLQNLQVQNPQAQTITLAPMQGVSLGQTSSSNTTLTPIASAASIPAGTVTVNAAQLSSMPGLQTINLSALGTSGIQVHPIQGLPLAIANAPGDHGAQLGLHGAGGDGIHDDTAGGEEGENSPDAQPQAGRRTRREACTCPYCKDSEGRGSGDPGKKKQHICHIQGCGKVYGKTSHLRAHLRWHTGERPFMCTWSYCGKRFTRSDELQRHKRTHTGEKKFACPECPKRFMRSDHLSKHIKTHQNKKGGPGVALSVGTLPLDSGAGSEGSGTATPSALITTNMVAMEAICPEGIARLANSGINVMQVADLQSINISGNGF
Chain of Steroid hormone receptor ERR1 (Homo sapiens) (P11474 whole entry, looked up, the tested form may be a part): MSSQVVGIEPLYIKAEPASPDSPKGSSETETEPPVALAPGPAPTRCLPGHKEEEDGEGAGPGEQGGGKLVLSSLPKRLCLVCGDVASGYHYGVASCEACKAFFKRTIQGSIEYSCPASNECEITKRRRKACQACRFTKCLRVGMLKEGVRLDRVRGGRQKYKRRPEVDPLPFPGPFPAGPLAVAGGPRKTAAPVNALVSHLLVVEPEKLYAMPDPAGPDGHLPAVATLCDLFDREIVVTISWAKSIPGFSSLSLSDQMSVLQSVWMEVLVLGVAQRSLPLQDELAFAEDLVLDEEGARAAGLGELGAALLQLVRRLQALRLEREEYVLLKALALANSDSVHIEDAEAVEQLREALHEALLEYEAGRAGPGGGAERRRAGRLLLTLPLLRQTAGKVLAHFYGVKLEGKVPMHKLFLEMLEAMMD
Chain of X-box-binding protein 1 (Homo sapiens) (P17861 whole entry, looked up, the tested form may be a part): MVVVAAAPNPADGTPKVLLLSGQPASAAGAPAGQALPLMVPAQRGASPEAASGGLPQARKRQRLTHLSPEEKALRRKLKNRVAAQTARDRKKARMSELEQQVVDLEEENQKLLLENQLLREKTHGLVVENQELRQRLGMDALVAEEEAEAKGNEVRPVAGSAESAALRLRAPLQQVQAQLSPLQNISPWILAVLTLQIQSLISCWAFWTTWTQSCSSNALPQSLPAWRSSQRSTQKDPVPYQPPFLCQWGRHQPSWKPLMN
Chain of Androgen receptor (Homo sapiens) (P10275 whole entry, looked up, the tested form may be a part): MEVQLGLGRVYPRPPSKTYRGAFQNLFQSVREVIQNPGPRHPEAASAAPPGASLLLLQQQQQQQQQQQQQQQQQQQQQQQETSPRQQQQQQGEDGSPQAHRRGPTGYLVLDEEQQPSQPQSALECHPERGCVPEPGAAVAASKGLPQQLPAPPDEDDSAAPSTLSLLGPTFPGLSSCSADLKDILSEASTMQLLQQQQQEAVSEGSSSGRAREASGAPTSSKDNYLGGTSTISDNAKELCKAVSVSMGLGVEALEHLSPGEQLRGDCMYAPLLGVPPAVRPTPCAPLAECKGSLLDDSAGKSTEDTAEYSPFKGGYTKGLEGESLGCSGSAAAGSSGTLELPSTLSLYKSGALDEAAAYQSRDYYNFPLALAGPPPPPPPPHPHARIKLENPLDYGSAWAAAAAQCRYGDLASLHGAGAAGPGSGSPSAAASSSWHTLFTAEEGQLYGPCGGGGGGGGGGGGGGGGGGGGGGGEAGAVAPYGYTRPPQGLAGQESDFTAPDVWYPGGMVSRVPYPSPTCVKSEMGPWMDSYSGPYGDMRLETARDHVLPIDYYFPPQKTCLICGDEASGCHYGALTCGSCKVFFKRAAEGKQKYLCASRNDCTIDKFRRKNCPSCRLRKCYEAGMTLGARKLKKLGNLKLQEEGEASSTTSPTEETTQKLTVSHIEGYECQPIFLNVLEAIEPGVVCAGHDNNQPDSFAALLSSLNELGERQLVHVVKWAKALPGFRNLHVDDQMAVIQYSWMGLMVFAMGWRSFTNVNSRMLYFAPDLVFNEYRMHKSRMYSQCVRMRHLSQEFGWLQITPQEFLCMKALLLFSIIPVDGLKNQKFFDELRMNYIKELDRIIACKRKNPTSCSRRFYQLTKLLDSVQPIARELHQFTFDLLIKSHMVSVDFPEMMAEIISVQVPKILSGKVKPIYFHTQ
Chain of Nuclear receptor subfamily 1 group I member 3 (Homo sapiens) (Q14994 whole entry, looked up, the tested form may be a part): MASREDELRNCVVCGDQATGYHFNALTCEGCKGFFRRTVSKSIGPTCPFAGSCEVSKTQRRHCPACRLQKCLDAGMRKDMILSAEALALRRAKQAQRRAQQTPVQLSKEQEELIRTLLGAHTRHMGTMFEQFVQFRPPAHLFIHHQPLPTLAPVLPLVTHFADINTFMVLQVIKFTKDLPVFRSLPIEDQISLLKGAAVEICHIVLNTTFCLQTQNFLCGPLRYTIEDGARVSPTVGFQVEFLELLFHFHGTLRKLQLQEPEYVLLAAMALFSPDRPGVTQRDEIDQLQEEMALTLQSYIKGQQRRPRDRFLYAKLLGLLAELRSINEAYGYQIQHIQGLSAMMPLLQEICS

NNC(=S)NN
not listed: [16] | [17] | [18] | [19] | [20]
inactive: all other assays above

Oc1ccc(-c2ccccc2)cc1
active: [1] 162 µM | [2] 145 µM | [3] 147 µM | [10] 83.2 µM | [13] 69.4 µM
inactive: [4] | [5] | [6] | [7] | [8] | [9] | [16]

O=C(O)C(F)(F)C(F)(F)C(F)(F)C(F)(F)C(F)(F)C(F)(F)C(F)(F)C(F)(F)C(F)(F)C(F)(F)F
inactive: [1] | [2] | [3] | [4] | [5] | [6] | [17] | [12] | [13] | [14] | [18]
active: [1] 24.2 µM | [2] 58.4 µM | [7] 31.9 µM and 13.1 µM | [9] 105 µM and 13.4 µM | [10] 25.7 µM and 16.8 µM | [13] 26.7 µM

COc1ccc(C=O)cc1OC
active: [11] 58.6 µM
not listed: [10] | [15] | [16] | [17] | [18] | [19] | [20]
inactive: all other assays above

Cl/C=C/Cl
inactive: [1] | [2] | [3] | [4] | [5] | [6] | [7] | [8] | [9] | [10] | [13]

CC(=O)[O][Hg][c]1ccccc1
inactive: [2] | [4] | [5] | [6] | [7] | [8] | [9] | [12] | [16]
active: [1] 3.71 µM | [3] 2.87 µM | [10] 3.71 µM | [13] 3.71 µM

COc1cc(OC)nc(NC(=O)NS(=O)(=O)c2ncccc2C(=O)N(C)C)n1
active: [11] 77.8 µM
not listed: [12] | [14] | [16] | [18] | [19] | [20]
inactive: all other assays above

CC(=O)c1cc(C(C)(C)C)cc2c1CCC2(C)C
active: [3] 69.3 µM | [4] 54.4 µM | [10] 25.6 µM | [13] 75.2 µM
not listed: [15] | [17] | [18] | [19] | [20]
inactive: all other assays above

CCCCOCCOC(C)=O
not listed: [11] | [16] | [17] | [18] | [19] | [20]
inactive: all other assays above

O=C1C2(Cl)C3(Cl)C4(Cl)C(Cl)(Cl)C5(Cl)C3(Cl)C1(Cl)C5(Cl)C24Cl (configuration not stated)
active: [2] 5.49 µM and 15.5 µM | [3] 5.85 µM | [5] 5.58 µM | [7] 17.7 µM | [8] 20.3 µM | [10] 13.1 µM | [13] 15.9 µM
inactive: [1] | [2] | [3] | [4] | [5] | [6] | [7] | [8] | [9] | [10] | [12] | [13] | [19] | [14] | [15] | [18] | [16]

COP(=S)(OC)Oc1cc(Cl)c(Cl)cc1Cl
active: [20] 26.6 µM | [9] 79.6 µM | [11] 36.3 µM
not listed: [1] | [10] | [12] | [14] | [15] | [18]
inactive: all other assays above

O=C(Cc1ccccc1)c1ccccc1
active: [11] 22.7 µM
not listed: [12] | [15] | [18] | [19] | [20]
inactive: all other assays above
